Measurements published in PubChem BioAssay (NCI).
The panel holds about 83,000 compounds, 20% with a hit somewhere; the sample as a whole holds those more often.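 Activity criterion: percent growth below 10, measured after cells in 96-well plates were exposed to a single compound concentration for 48 hours.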 Calls of active or inactive are those of the source.

Experiments:
Assay in all cases: NCI-60 one-dose screen, 48 h (100 = growth as untreated, 0 = no growth, -100 = all killed)
Details in all cases: 10 µM unless noted
SK-MEL-2 melanoma = system: SK-MEL-2 melanoma
EKVX NSCLC = system: EKVX NSCLC
SN12C renal = system: SN12C renal
UO-31 renal = system: UO-31 renal
TK-10 renal = system: TK-10 renal
ACHN renal = system: ACHN renal
CAKI-1 renal = system: CAKI-1 renal
A498 renal = system: A498 renal
CCRF-CEM leukemia = system: CCRF-CEM leukemia
MOLT-4 leukemia = system: MOLT-4 leukemia

Measured: growth

COc1ccc(C/C(C)=C(/c2ccc(OCCN(C)C)cc2)c2ccc(OC(=O)NCc3ccccc3)cc2)cc1
inactive: SK-MEL-2 melanoma 90.5% | EKVX NSCLC 72.2% | SN12C renal 74.2% | UO-31 renal 46.4% | TK-10 renal 78.5% | ACHN renal 90.9% | CAKI-1 renal 67.1% | A498 renal 85.7% | CCRF-CEM leukemia 47.2% | MOLT-4 leukemia 37.3%

COc1cc2c(cc1OC)C(C)N(S(N)(=O)=O)CC2 (stereo not given)
inactive: SK-MEL-2 melanoma 106% | EKVX NSCLC 107% | SN12C renal 88.7% | UO-31 renal 81.9% | TK-10 renal 103% | ACHN renal 102% | CAKI-1 renal 101% | A498 renal 102% | CCRF-CEM leukemia 80% | MOLT-4 leukemia 91.8%

O=C1Nc2ccc(C(=O)O)cc2/C1=N/c1nnc(Sc2ccccc2)s1
inactive: SK-MEL-2 melanoma 112% | EKVX NSCLC 104% | SN12C renal 96.9% | UO-31 renal 84.3% | TK-10 renal 106% | ACHN renal 98.4% | CAKI-1 renal 85.9% | A498 renal 86.8% | CCRF-CEM leukemia 99.7% | MOLT-4 leukemia 105%

C/C(Cc1ccc(Cl)cc1)=C(\c1ccc(O)cc1)c1ccc(Cl)cc1
inactive: SK-MEL-2 melanoma 90.9% | EKVX NSCLC 83.9% | SN12C renal 95.1% | UO-31 renal 85.1% | TK-10 renal 95.3% | ACHN renal 99.5% | CAKI-1 renal 84.7% | A498 renal 116% | CCRF-CEM leukemia 92.2% | MOLT-4 leukemia 81%

CS(=O)(=O)Nc1cc(-c2ccc3ncnc(Nc4ccc5c(cnn5Cc5ccc(F)cc5)c4)c3c2)cnc1Cl
active: SK-MEL-2 melanoma 3.86% | A498 renal -23.2%
inactive: EKVX NSCLC 62.5% | SN12C renal 35.6% | UO-31 renal 46.5% | TK-10 renal 38.3% | ACHN renal 70.6% | CAKI-1 renal 25.7% | CCRF-CEM leukemia 31.2% | MOLT-4 leukemia 21.2%

CCCCCC(/C=N\NC(=S)N/N=C/C(=C/c1ccccc1)CCCCC)=C\c1ccccc1
inactive: SK-MEL-2 melanoma 80.9% | EKVX NSCLC 76.6% | SN12C renal 68.1% | UO-31 renal 45.4% | TK-10 renal 87.3% | ACHN renal 69.3% | CAKI-1 renal 42.1% | A498 renal 70.1% | CCRF-CEM leukemia 31.1% | MOLT-4 leukemia 42%

COC(CC(F)F)c1cn(S(=O)(=O)c2ccc(C)cc2)c2ccccc12 (stereo not given)
inactive: SK-MEL-2 melanoma 41.3% | EKVX NSCLC 48.3% | SN12C renal 43.3% | UO-31 renal 33.8% | TK-10 renal 59.3% | ACHN renal 51% | CAKI-1 renal 37.4% | A498 renal 42.3% | CCRF-CEM leukemia 11.1% | MOLT-4 leukemia 22.3%

COc1cc2ncnc(Nc3ccc(S(=O)(=O)Nc4cc(C)on4)cc3)c2cc1OCCCN1CCN(c2ccc(F)cc2)CC1
inactive: SK-MEL-2 melanoma 113% | EKVX NSCLC 109% | SN12C renal 100% | UO-31 renal 77.5% | TK-10 renal 115% | ACHN renal 97.4% | CAKI-1 renal 87.7% | A498 renal 91.9% | CCRF-CEM leukemia 103% | MOLT-4 leukemia 102%

O=C1c2ccccc2-c2c1c1c(=O)[nH]c3ccccc3c1n2Cc1ccccc1
active: CAKI-1 renal 2.5% | A498 renal 0.459%
inactive: SK-MEL-2 melanoma 75.2% | EKVX NSCLC 51.9% | SN12C renal 69.9% | UO-31 renal 78.3% | TK-10 renal 75.7% | ACHN renal 46.6% | CCRF-CEM leukemia 87.4% | MOLT-4 leukemia 64.9%

C=C1CC[C@@H]2[C@](C)(COC(C)=O)[C@H](OC(C)=O)CC[C@@]2(C)[C@@H]1CC(Nc1ccc(S(=O)(=O)Nc2ncccn2)cc1)C1=CCOC1=O (stereo not given in full)
inactive: SK-MEL-2 melanoma 41.9% | EKVX NSCLC 68.3% | TK-10 renal 35.1% | CAKI-1 renal 50.2% | A498 renal 79%
active: SN12C renal 7.64% | UO-31 renal -17.9% | ACHN renal -56.1% | CCRF-CEM leukemia -26.3% | MOLT-4 leukemia -8.69%

Fc1cnccc1C1CC(c2ccc(N3CCNCC3)cc2)=NN1 (stereo not given)
inactive: SK-MEL-2 melanoma 92.7% | EKVX NSCLC 91% | SN12C renal 89.6% | UO-31 renal 77.2% | TK-10 renal 123% | ACHN renal 99.9% | CAKI-1 renal 80.6% | A498 renal 97.2% | CCRF-CEM leukemia 80.8% | MOLT-4 leukemia 74.2%

O=C(CN1C(=O)NC2NC(=O)NC21)N/N=C/c1ccccc1[N+](=O)[O-] (stereo not given)
inactive: SK-MEL-2 melanoma 114% | EKVX NSCLC 103% | SN12C renal 105% | UO-31 renal 87.8% | TK-10 renal 116% | ACHN renal 103% | CAKI-1 renal 90.1% | A498 renal 104% | CCRF-CEM leukemia 107% | MOLT-4 leukemia 103%

Nc1c(C(=O)Nc2ccccc2C(F)(F)F)sc2nc3c(cc12)CCC3
inactive: SK-MEL-2 melanoma 102% | EKVX NSCLC 97.1% | SN12C renal 101% | UO-31 renal 98% | TK-10 renal 89.9% | ACHN renal 99.6% | CAKI-1 renal 101% | A498 renal 95.1% | CCRF-CEM leukemia 101% | MOLT-4 leukemia 88.1%

O=C(Nc1nc(-c2ccc(Cl)cc2)nc2c1sc(=S)n2-c1ccccc1)C(F)(F)F
inactive: SK-MEL-2 melanoma 43.3% | EKVX NSCLC 55% | SN12C renal 57% | CAKI-1 renal 20.2% | CCRF-CEM leukemia 72.2% | MOLT-4 leukemia 82.6%
active: UO-31 renal -41.9% | TK-10 renal -31.9% | ACHN renal -48.5% | A498 renal -8.62%

CCC(C)(C)C(=O)O[C@H]1C[C@@H](C)C=C2C=C[C@H](C)[C@H](CC[C@@H]3CC(SCCN)CC(=O)O3)[C@H]21 (stereo not given in full)
inactive: SK-MEL-2 melanoma 91.1% | EKVX NSCLC 105% | SN12C renal 77% | UO-31 renal 68.6% | TK-10 renal 92.1% | ACHN renal 95.8% | CAKI-1 renal 83.9% | A498 renal 90.3% | CCRF-CEM leukemia 12.1% | MOLT-4 leukemia 77.7%

CCCCNC(=O)Oc1ccc(/C(=C(/C)Cc2ccc(OC)cc2)c2ccc(OCCN(CC)CC)cc2)cc1
inactive: SK-MEL-2 melanoma 102% | EKVX NSCLC 83.9% | SN12C renal 83.8% | UO-31 renal 58.4% | TK-10 renal 79.7% | ACHN renal 91.1% | CAKI-1 renal 89.9% | A498 renal 102% | CCRF-CEM leukemia 49.3% | MOLT-4 leukemia 48.3%

O=C1/C(=C/c2cn(-c3ccccc3)nc2-c2ccccc2)SC(=S)N1C1CCCCC1
inactive: SK-MEL-2 melanoma 108% | EKVX NSCLC 97.4% | SN12C renal 92.9% | UO-31 renal 94.2% | TK-10 renal 117% | ACHN renal 102% | CAKI-1 renal 85.2% | A498 renal 66.9% | CCRF-CEM leukemia 107% | MOLT-4 leukemia 108%

Nc1n[nH]c2ccc([C@H]3[C@@H]4C5CCC(C5)[C@@H]4c4c(ccc5[nH]ncc45)N3S(=O)(=O)C3CC3)cc12 (stereo not given in full)
inactive: SK-MEL-2 melanoma 53.2% | EKVX NSCLC 29.8% | SN12C renal 29.1% | UO-31 renal 43% | TK-10 renal 61.7% | ACHN renal 18.5% | CAKI-1 renal 26.2% | CCRF-CEM leukemia 16.2% | MOLT-4 leukemia 19%
active: A498 renal -29.2%

CN1CCN(C(=O)c2ccc(NC(=O)c3cc4c(nn3)NCCN4Cc3cc(Cl)ccc3Cl)cc2)CC1
inactive: SK-MEL-2 melanoma 78.8% | EKVX NSCLC 85.8% | SN12C renal 74.9% | UO-31 renal 60.5% | TK-10 renal 92.1% | ACHN renal 75.1% | CAKI-1 renal 75.1% | A498 renal 43.7% | CCRF-CEM leukemia 42% | MOLT-4 leukemia 39.6%

COC(=O)c1nc(-c2ccc(C)cc2)oc1S(=O)(=O)c1cccc(OC)c1
active: CCRF-CEM leukemia -9.09% | MOLT-4 leukemia -7.44%
inactive: SK-MEL-2 melanoma 95.9% | EKVX NSCLC 100% | SN12C renal 85% | UO-31 renal 90.3% | TK-10 renal 64.8% | ACHN renal 42.8% | CAKI-1 renal 69.5% | A498 renal 102%

O=C(Nc1nc2cc(C(=O)N3CCN(C(c4ccccc4)c4ccccc4)CC3)ccc2o1)c1ccc(NC2CCCCC2)c([N+](=O)[O-])c1
inactive: SK-MEL-2 melanoma 90.8% | EKVX NSCLC 52.5% | SN12C renal 53.8% | UO-31 renal 66.5% | TK-10 renal 84.5% | ACHN renal 47% | CAKI-1 renal 54.5% | A498 renal 76.2% | CCRF-CEM leukemia 28.3% | MOLT-4 leukemia 47.9%

Cc1c[n+](Cc2ccc3ccccc3c2)cn1Cc1ccc2ccccc2c1
inactive: EKVX NSCLC 38.1% | UO-31 renal 77.6% | ACHN renal 89.5% | CAKI-1 renal 94% | A498 renal 50.1%
active: SK-MEL-2 melanoma -48.5% | SN12C renal 7.56% | TK-10 renal -4.54% | CCRF-CEM leukemia 3.95% | MOLT-4 leukemia -3.59%
